The results in this text go back to paper PMC5540273 (PLoS ONE, 2017).

Test systems include FGFR1; FGFR2; FGFR3; FGFR4; FGR; FLT1; FLT3-autoinhibited; FLT3; FLT4; FRK.
Common to all, as to settings: concentration: 1 μM,replicates: in singlicate; n = 1
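Further: KINOMEscan kinase panel screen.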

Turning to `CS(=O)(=O)c1cccc(CNc2nc(Nc3ccc4c(c3)[C@@H]3C[C@@H]4CNC3=O)ncc2C(F)(F)F)c1`, the “%Inh” value in the assay with FGFR1 is 86%; in the assay on FGFR2, 85%; with FGFR3 it was 73%; in the assay on FGFR4 it was 92.1%; in the assay with FGR it was 31%; with FLT1 it was 94.4%. The “%Inh” value with FLT3-autoinhibited was 75%; in the assay with FLT3, 99.6%; with FLT4 it was 99.4%; in the assay with FRK, 0%.

As to `COc1cccc(C2=C(Nc3cccc(Cl)c3)C(=O)NC2=O)c1` [SB-341556], the “%Inh” value is given as 21% with FGFR1; 23% with FGFR2; 29% with FGFR3; 15% in the assay with FGFR4; 5% with FGR; 13% with FLT1. The “%Inh” value is listed as 4% in the assay with FLT3-autoinhibited, 0% in the assay on FLT3, 15% in the assay on FLT4 and 16% in the assay with FRK.

On to `CC(=O)Nc1ccc(-c2cc3ncnc(SCC(=O)O)c3s2)cc1`, for which the “%Inh” value with FGFR1 came out at 27%; in the assay with FGFR2 it was 15%; with FGFR3 it was 0%; with FGFR4, 0%; with FGR it was 21%; in the assay on FLT1, 5%. Also, the “%Inh” value with FLT3-autoinhibited is 33%; in the assay with FLT3, 39%; with FLT4, 0%; in the assay with FRK it was 0%.

For `COc1cc(Nc2nccc(N3CCC(NC(=O)c4cccc(C#N)c4)C3)n2)cc(OC)c1OC` (centres unmarked) [GSK1379751], the “%Inh” value turned out to be 0% in the assay with FGFR1; 0% in the assay on FGFR2; 5% in the assay on FGFR3; 7% in the assay on FGFR4; 37% with FGR; 0% in the assay on FLT1. Also, the “%Inh” value in the assay with FLT3-autoinhibited is 0%; with FLT3, 44%; with FLT4, 11%; with FRK, 0%.

`Nc1nccc(-c2ccc3c(N)n[nH]c3c2)n1` [GSK1034945]: the “%Inh” value in the assay with FGFR1 is on record as 0%; in the assay on FGFR2, 0%; in the assay with FGFR3, 0%; in the assay on FGFR4 it was 12%; with FGR, 15%; with FLT1, 6%. In addition, the “%Inh” value in the assay on FLT3-autoinhibited was found to be 2%; with FLT3, 0%; in the assay with FLT4 it was 11%; with FRK it was 0%.

For `COC(=O)c1cccc(NC(=O)NC2CCN(c3ccnc(NCc4ccc(F)cc4)n3)CC2)c1` [GSK1379860], the “%Inh” value in the assay with FGFR1 came out at 3%; in the assay on FGFR2, 27%; with FGFR3 it was 11%; with FGFR4, 0%; in the assay on FGR, 11%; in the assay with FLT1 it was 42%. In addition, the “%Inh” value with FLT3-autoinhibited is reported as 24%; with FLT3 it was 0%; with FLT4, 38%; in the assay on FRK it was 16%.

Consider `Cc1ccc(C(=O)Nc2ccc(Oc3ccc4nc(NC(=O)C5CC5)cn4c3)c(F)c2)c(=O)n1-c1ccccc1`, for which the “%Inh” value with FGFR1 was 0%; with FGFR2, 23%; in the assay on FGFR3, 11%; in the assay with FGFR4, 1%; in the assay with FGR it was 91%; in the assay on FLT1, 67%. In addition, the “%Inh” value in the assay with FLT3-autoinhibited is recorded as 62%; with FLT3 it was 98.5%; in the assay with FLT4, 100%; in the assay with FRK it was 64%.

Consider `O=C(Nc1cccc(C(F)(F)F)c1)c1cccc(Oc2ccc3nccn3n2)c1`, for which the “%Inh” value in the assay on FGFR1 worked out at 24%; in the assay on FGFR2 it was 15%; with FGFR3 it was 5%; with FGFR4, 6%; with FGR, 0%; in the assay on FLT1, 97.4%. Besides, the “%Inh” value in the assay with FLT3-autoinhibited is on record as 17%; in the assay on FLT3, 18%; in the assay on FLT4 it was 78%; in the assay on FRK it was 87%.
